The text below walks through data of ChEMBL document CHEMBL1961873, “Compounds: GSK PKIS; Assays: Nanosyn kinase panel” (2012).

Assay [1] has as its target T1, Muscle, skeletal receptor tyrosine-protein kinase (Homo sapiens) (UniProt O15146).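 Note: reported value is the mean percent inhibition of MuSK kinase.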
T1 sequence (whole entry): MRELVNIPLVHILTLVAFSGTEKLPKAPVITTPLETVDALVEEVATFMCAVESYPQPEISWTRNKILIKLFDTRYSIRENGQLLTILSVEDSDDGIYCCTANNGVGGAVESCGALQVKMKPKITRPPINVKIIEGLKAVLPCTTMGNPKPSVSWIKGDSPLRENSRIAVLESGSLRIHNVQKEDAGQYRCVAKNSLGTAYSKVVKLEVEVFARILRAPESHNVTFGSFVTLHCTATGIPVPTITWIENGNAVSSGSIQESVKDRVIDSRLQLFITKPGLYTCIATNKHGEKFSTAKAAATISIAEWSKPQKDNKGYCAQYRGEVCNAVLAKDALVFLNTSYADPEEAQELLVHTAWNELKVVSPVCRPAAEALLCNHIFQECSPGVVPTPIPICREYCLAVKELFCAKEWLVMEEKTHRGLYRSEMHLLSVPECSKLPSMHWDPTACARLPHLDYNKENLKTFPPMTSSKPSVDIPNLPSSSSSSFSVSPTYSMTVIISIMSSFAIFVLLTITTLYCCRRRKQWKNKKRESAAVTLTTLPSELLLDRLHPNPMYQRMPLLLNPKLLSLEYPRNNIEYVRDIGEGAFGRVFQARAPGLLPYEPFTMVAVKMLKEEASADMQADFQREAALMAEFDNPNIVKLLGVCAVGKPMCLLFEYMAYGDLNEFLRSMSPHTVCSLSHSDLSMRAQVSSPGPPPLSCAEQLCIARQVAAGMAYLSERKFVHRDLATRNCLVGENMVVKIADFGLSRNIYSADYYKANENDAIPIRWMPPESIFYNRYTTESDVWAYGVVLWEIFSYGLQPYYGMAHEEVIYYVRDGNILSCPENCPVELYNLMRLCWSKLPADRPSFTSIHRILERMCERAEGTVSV
Particulars: at 1 µM.

Assay [2] concerns the target Platelet-derived growth factor receptor alpha (Homo sapiens) (UniProt P16234). The following applies: at 0.1 µM.
For assay [3] the target is unchanged. The following applies: at 1 µM.
For assay [4], the system named is Platelet-derived growth factor receptor alpha (Homo sapiens), P16234 [D842V]. The following applies: at 0.1 µM.
The test system is the same in assay [5]. Particulars: at 1 µM.
For assay [6], the system named is Platelet-derived growth factor receptor alpha (Homo sapiens), P16234 [T674I]. The following applies: at 0.1 µM.
For assay [7] the test system is unchanged. Particulars: at 1 µM.
In assay [8] the test system is Platelet-derived growth factor receptor alpha (Homo sapiens), P16234 [V561D]. Particulars: at 0.1 µM.
The test system is the same in assay [9]. Particulars: at 1 µM.
The target in assay [10] is Platelet-derived growth factor receptor beta (Homo sapiens) (UniProt P09619). Particulars: at 0.1 µM.
Assay [11] shares this target. The following applies: at 1 µM.
Assay [12] concerns the target Tyrosine-protein kinase FRK (Homo sapiens) (UniProt P42685). Particulars: at 0.1 µM.
The target is the same in assay [13]. Particulars: at 1 µM.
For assay [14], the target named is Protein-tyrosine kinase 2-beta (Homo sapiens) (UniProt Q14289). The following applies: at 0.1 µM.
Assay [15] shares this target. Particulars: at 1 µM.
For assay [16], the target named is Proto-oncogene tyrosine-protein kinase receptor Ret (Homo sapiens) (UniProt P07949). Particulars: at 0.1 µM.
The target is the same in assay [17]. Particulars: at 1 µM.
In assay [18] the test system is Proto-oncogene tyrosine-protein kinase receptor Ret (Homo sapiens), P07949 [V804L]. Particulars: at 0.1 µM.
Assay [19] has the same test system. The following applies: at 1 µM.
In assay [20] the test system is Proto-oncogene tyrosine-protein kinase receptor Ret (Homo sapiens), P07949 [Y791F]. Particulars: at 0.1 µM.

SMILES strings stand for the structures.

Platelet-derived growth factor receptor alpha (Homo sapiens), sequence (P16234 whole entry): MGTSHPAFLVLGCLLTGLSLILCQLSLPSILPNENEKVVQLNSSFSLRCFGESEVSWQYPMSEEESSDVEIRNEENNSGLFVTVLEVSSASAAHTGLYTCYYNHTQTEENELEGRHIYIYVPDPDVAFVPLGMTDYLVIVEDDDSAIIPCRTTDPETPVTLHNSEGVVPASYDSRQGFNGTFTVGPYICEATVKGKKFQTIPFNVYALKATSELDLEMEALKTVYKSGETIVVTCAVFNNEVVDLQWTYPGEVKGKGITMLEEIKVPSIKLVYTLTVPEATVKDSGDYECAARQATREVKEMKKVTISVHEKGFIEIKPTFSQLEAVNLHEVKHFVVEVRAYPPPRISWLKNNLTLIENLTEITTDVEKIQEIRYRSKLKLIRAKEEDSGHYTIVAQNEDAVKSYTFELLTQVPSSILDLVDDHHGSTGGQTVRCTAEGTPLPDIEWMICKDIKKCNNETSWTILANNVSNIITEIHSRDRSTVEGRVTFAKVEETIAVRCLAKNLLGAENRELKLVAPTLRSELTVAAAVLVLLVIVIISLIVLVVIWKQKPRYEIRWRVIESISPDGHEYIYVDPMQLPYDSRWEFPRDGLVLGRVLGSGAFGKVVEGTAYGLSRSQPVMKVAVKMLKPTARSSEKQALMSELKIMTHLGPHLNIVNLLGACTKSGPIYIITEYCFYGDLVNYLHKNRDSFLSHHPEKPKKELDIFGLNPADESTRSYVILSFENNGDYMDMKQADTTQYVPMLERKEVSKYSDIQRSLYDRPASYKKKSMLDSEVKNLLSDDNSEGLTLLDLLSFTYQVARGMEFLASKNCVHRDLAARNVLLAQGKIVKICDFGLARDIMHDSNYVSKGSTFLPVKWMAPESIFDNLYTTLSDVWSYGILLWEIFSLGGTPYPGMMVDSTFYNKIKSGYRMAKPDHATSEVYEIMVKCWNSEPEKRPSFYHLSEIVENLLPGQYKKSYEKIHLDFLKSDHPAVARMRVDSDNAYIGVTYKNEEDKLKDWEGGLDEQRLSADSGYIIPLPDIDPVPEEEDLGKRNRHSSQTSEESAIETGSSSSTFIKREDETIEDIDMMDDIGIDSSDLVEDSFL
Platelet-derived growth factor receptor alpha (Homo sapiens), P16234 [T674I], sequence (P16234 whole entry T674I): as the sequence (P16234 whole entry) above, with T674I counted along it
Proto-oncogene tyrosine-protein kinase receptor Ret (Homo sapiens), sequence (P07949 whole entry): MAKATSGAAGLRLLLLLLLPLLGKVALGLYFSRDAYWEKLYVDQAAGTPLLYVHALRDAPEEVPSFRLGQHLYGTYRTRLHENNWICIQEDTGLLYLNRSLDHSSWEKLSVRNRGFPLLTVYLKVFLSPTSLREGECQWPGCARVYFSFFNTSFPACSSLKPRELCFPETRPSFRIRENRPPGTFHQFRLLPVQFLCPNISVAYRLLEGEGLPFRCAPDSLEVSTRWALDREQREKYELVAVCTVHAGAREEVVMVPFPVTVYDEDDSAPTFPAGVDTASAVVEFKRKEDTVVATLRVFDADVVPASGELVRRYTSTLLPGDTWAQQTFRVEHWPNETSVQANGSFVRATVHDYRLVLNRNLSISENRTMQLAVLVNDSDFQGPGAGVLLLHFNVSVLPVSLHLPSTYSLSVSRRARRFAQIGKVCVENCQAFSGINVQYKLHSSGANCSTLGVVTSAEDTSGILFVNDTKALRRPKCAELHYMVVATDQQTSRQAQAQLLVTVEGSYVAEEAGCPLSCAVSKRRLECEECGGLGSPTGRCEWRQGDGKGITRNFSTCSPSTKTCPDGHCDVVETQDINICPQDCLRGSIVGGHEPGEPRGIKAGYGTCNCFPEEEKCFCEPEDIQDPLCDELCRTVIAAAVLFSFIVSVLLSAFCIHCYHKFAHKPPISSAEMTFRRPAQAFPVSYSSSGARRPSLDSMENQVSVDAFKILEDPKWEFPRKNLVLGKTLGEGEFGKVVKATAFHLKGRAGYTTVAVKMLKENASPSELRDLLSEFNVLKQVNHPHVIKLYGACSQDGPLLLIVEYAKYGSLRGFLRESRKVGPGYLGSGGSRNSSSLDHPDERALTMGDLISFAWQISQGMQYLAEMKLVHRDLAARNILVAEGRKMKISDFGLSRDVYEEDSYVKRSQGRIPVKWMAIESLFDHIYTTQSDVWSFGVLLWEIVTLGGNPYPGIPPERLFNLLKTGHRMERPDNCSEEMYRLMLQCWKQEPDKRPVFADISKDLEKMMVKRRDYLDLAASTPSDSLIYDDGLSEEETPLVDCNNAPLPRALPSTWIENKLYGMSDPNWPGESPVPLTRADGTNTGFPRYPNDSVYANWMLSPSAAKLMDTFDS
Proto-oncogene tyrosine-protein kinase receptor Ret (Homo sapiens), P07949 [Y791F], sequence (P07949 whole entry Y791F): as the sequence (P07949 whole entry) above, with Y791F counted along it
Tyrosine-protein kinase FRK (Homo sapiens), sequence (P42685 whole entry): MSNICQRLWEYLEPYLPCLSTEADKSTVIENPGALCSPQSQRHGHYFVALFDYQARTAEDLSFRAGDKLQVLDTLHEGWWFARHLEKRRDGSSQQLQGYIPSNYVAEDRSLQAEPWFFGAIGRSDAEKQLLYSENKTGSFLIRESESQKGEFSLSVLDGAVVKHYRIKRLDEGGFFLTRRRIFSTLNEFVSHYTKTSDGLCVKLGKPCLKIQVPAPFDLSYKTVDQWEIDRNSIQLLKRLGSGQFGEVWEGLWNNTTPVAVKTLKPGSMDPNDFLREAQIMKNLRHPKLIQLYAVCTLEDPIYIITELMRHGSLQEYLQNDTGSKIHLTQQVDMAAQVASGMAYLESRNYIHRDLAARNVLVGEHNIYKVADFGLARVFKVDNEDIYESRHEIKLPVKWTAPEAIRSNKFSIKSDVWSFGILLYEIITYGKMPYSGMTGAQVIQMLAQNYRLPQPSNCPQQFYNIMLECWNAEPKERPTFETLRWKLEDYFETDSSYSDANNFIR

The term inhibition denotes the change of the read-out against control, counted positive when it falls. Turning to `COc1cccc(COc2cc(-n3cnc4ccccc43)sc2C(N)=O)c1`, the inhibition in assay [1] was -3.86%; in assay [2] it was 4.14%; in assay [3], 14.5%; in assay [4], 0.88%; in assay [5], 6.81%; in assay [6], 1.86%. Also, the inhibition was -0.65% in assay [7]; 0.87% in [8]; 5.54% in assay [9]; 0.6% in assay [10]; 8.32% in assay [11]; 0% in [12]. The inhibition in assay [13] was 0.01%; in assay [14], -3.42%; in [15] it was -2.02%; in assay [16] it was 0.11%; in assay [17], 7.33%; in assay [18], 0.81%. Further, the inhibition in assay [19] was found to be 0.07%; in assay [20], 0.47%.
Take `CCn1c(-c2nonc2N)nc2c(C#CC(C)(C)O)ncc(OCC3CCNCC3)c21`: the inhibition in assay [1] was 3.71%; in assay [2], 9.32%; in [3], 28.6%; in [4], 4.23%; in assay [5], 34.4%; in [6], 7.44%. Further, the inhibition in assay [7] was 29.9%; in [8] it was 5.4%; in [9] it was 16.6%; in assay [10] it was 12.1%; in [11], 44.6%; in assay [12] it was 1.13%. Further, the inhibition was found to be 1.21% in assay [13]; 9.34% in [14]; 29.7% in assay [15]; 6.89% in assay [16]; 26.3% in assay [17]; 6.2% in assay [18]. The inhibition in assay [19] is 28.5%; in assay [20], 5.3%.
With `Fc1ccc(-c2ncn(C3CCNCC3)c2-c2ccnc(Oc3ccccc3)n2)cc1`, the inhibition is -0.77% in assay [1]; 5.35% in assay [2]; 9.51% in assay [3]; 2.07% in assay [4]; 4% in assay [5]; 1.52% in assay [6]. The inhibition in [7] came to 5.42%; in assay [8], 2.95%; in assay [9], 5.32%; in assay [10], 3.81%; in assay [11], 5.68%; in assay [12] it was 1.48%. Further, the inhibition was 1.29% in assay [13]; 4.92% in [14]; 6.66% in [15]; 3.19% in assay [16]; 7.03% in assay [17]; 1.33% in assay [18]. The inhibition in [19] was determined as 5.85%; in assay [20], 1.85%.
For the compound `CCn1c(-c2nonc2N)nc2c(C#CC(C)(C)O)ncc(OC[C@@H]3CCCN3)c21`, the inhibition in assay [1] is -3.74%; in assay [2] it was 5.65%; in assay [3], 24.4%; in assay [4], 7.78%; in [5] it was 44.4%; in assay [6] it was 4.92%. In addition, the inhibition was 26.6% in assay [7]; 2.28% in [8]; 22.3% in [9]; 8.36% in [10]; 47.2% in assay [11]; -0.88% in assay [12]. For the same compound, the inhibition in assay [13] stood at 0.68%; in assay [14], 1.89%; in assay [15] it was 23%; in assay [16], 3.87%; in assay [17] it was 25.2%; in assay [18], 0.45%. Moreover, the inhibition in [19] is 2.53%; in [20], 3%.
For the compound `COc1cccc(-n2ncc3c(N/N=C/c4ccncc4)ncnc32)c1`, the inhibition in assay [1] is 45.6%; in [2], 43%; in assay [3], 79.5%; in assay [4], 44.4%; in [5] it was 87.3%; in assay [6] it was 25.4%. Besides, the inhibition in assay [7] came to 82.4%; in [8] it was 40.4%; in assay [9] it was 84.7%; in [10], 45%; in [11], 81.2%; in assay [12], 2.72%. For the same compound, the inhibition turned out to be 5.75% in assay [13]; 11.5% in [14]; 16.5% in assay [15]; 9.73% in assay [16]; 50.3% in assay [17]; 7.23% in [18]. The inhibition in assay [19] worked out at 31.1%; in assay [20], 18.4%.
As for `NC(=O)c1sc(-n2cnc3cc(C(F)(F)F)ccc32)cc1OCc1ccccc1Br`, the inhibition in [1] is -0.86%; in assay [2], 7.64%; in [3] it was 6.52%; in assay [4] it was 4.16%; in assay [5], 5.38%; in assay [6], 3.44%. In addition, the inhibition in assay [7] amounted to 2.59%; in assay [8] it was 3.5%; in assay [9] it was 4.58%; in [10], 3.03%; in [11], 5.82%; in assay [12] it was 0.62%. In addition, the inhibition in assay [13] was -0.62%; in [14], 3.52%; in assay [15] it was -2.94%; in assay [16] it was 5.91%; in assay [17], 2.23%; in assay [18], 1.83%. The inhibition is 11.6% in assay [19] and 2.29% in [20].
For the compound `NS(=O)(=O)c1ccc(N/C=C2\C(=O)Nc3ccc4ncsc4c32)cc1`, the inhibition is 51.2% in assay [1]; 54.4% in [2]; 86.9% in assay [3]; 55.5% in assay [4]; 91.5% in [5]; 15.1% in [6]. Further, the inhibition in assay [7] stood at 60.9%; in assay [8], 48.2%; in [9] it was 90.9%; in assay [10] it was 56.5%; in assay [11], 86.8%; in assay [12], 2.34%. The inhibition amounted to 3.93% in assay [13]; 7.28% in [14]; 43.6% in assay [15]; 30.4% in [16]; 71.3% in assay [17]; 47.3% in assay [18]. Further, the inhibition stood at 73.9% in assay [19] and 30.5% in assay [20].
